# Screens (PubChem BioAssay)
# HttQ103 aggreg = mutant huntingtin aggregation inhibition; PC12 HttQ103-GFP aggregates, Acumen cytometry, 40 h; Potency, µM (doses to about 46.1 µM), without a hit: top-dose activity change, negative = inhibition, actives largely listed as inhibitors; 220,000 tested, 1.1% active; AID 1688; also: % is scaled to controls: 0 for no effect and ±100 for the full control effect; nearly all actives have a fitted effect of over 60% in size
#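 Ecdysone-promoter PC12 model expressing HTT exon 1 Q103 fused to GFP, induced by tebufenozide at 100 nM final. Compounds titrated; aggregates sized 1–25 µm scored on a 488 nm laser cytometer.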
# IMPase Li inh = cell-permeable IMPase inhibitors with lithium potentiation | CHO-M1 cells, IP1 TR-FRET (IP-One), carbachol + lithium | Potency, µM (top dose mostly 59.4 µM), inactives show top-dose activity, negative = IMPase inhibition, actives largely listed as inhibitors | 210,000 tested, 0.35% active | AID 1457;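 also: IP1 builds up when IMPase is blocked and the TR-FRET signal falls; plate controls were basal vehicle for no effect and high inhibitor control for full effect; nearly all actives have a fitted effect of over 50% in size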
#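 Concentration–response in CHO-M1 cells, lithium-potentiated; 30 min at 37C. IP1 detected by competitive TR-FRET after 10 min lysis at RT. Hill-fitted AC50.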
# HTT cytoprotect = cytoprotection in Huntington HTT-Q103 PC12 cell model; PC12 HTT-Q103 induced, cytoprotection, ATP luminescence, 40 h; Potency, µM (titrated, usually from 56.4 µM), without a hit: cytoprotection (ATP increase), actives largely listed as activators; 230,000 tested, 0.14% active; AID 1471; also: % of control where 0% means no effect; nearly all actives have a fitted effect of over 45% in size
#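 Huntington model: PC12 line, ecdysone-inducible HTTQ103 exon1–GFP, tebufenozide 100 nM. Test articles in a dose series. Endpoint luminescence from cellular ATP.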
# ERK EGF block = EGF-driven ERK pathway inhibition; HEK293-V1b, EGF-stimulated phospho-ERK AlphaScreen; Potency, µM (top dose mostly 11.5 µM), inactives show at the highest dose activity change, negative = inhibition, usual class: inhibitors; 130,000 tested, 0.41% active; AID 1454;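 also: plate controls were stimulated vehicle wells for no effect and unstimulated vehicle basal for full effect; nearly all actives have a fitted effect of over 55% in size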
#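 In this qHTS, HEK293 cells with stable type-1 vasopressin (V1b) receptor were exposed to compound at 37C for 30 min, stimulated 5 min with EGF at 25 nM, lysed, and probed for phospho-ERK by AlphaScreen.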
# NPSR antag = antagonists of human neuropeptide S receptor cAMP signaling. 220,000 tested, 1% active. Potency, µM (top dose mostly 38.3 µM), inactives show top-dose activity change, negative = inhibition, actives largely listed as inhibitors. CHO-NPSR cells, cAMP TR-FRET, antagonist mode. Q6W5P4; also: % is scaled to controls: 0 for no effect and ±100 for the full control effect; nearly all actives have a fitted effect of over 50% in size
# Target sequence (Q6W5P4 whole entry, looked up): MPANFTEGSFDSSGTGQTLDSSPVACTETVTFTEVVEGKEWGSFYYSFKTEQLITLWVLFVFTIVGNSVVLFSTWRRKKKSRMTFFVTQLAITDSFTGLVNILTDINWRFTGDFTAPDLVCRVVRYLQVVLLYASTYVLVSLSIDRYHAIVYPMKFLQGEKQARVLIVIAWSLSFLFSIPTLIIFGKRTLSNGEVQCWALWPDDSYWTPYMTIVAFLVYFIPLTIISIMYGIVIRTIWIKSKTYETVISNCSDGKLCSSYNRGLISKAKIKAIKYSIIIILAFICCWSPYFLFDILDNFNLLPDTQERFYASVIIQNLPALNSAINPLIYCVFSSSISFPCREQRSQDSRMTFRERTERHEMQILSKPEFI
# Numbers without * were called inactive; ? = inconclusive; · = not tested or not shown; ! = not confirmed by another sample; [ ] = another dose, or the depositor's remark. A selection: hits, their analogues and other compounds. The true share with any hit is near 1.9%. Calls follow the shape of the dose curve; as a rule, active = well fitted curve in the direction sought with a large enough effect; inconclusive = small, poorly fitted or top-dose-only effect, or another doubt; inactive = no such curve, though single readings can be large; an effect the other way counts as inactive or inconclusive. Potency is read from the fitted curve at half-maximal effect.
SMILES,HttQ103 aggreg,IMPase Li inh,HTT cytoprotect,ERK EGF block,NPSR antag
CCOC(=O)NC(=O)CSc1nc(C)cc(C(F)(F)F)c1C#N,10µM*,21.1%[38.3 µM],31.1%,·,-12.4%[46.1 µM]
COC1=C(C(=O)c2ccccc2)C(=O)C2(CC=C(C)C)C[C@H](C(=O)OCC(F)(F)F)C(C)(C)[C@@]1(CC=C(C)C)C2=O (tested in a mixture with another compound),·,18.8%,?,-1.2%,·
Cc1cc(/C=C2\SC(=Nc3ccc(F)cc3)NC2=O)c(C)n1-c1ccc(S(N)(=O)=O)cc1,?,32.2%[38.3 µM],-75.2%,·,10µM*
COc1ccc(-c2nc3cnc(OCc4ccccc4)nc3n(CCC#N)c2=O)cc1,·,22.4µM*,?,·,·
O=C(O)/C=C/C(=O)Nc1nccs1,15.4%[9.22 µM],·,4.9%[10 µM],-14.9%[57.5 µM],-19.0%
CCCCn1c(/C=N/Nc2nc3ccccc3[nH]2)nc2ccccc21,?,31.0%,6.5%[10 µM],-9.8%,12.6µM*
NC(=O)C1CCN(CC(=O)Nc2ccccn2)CC1,2.24µM*,21.2%[38.3 µM],-0.2%,·,0.4%[46.1 µM]
Cc1cccc(-c2nc(CSCC(=O)N3CCN(Cc4ccc5c(c4)OCO5)CC3)c(C)o2)c1,10µM*,24.9%,-0.5%[10 µM],·,-18.2%[46.1 µM]
Cn1cc(C=C2C(=O)CC(C)(C)CC2=O)c2ccccc21,0.0251µM*,-1.8%,·,3.6%,12.8%
COC(=O)C(C(=O)OC)C1c2ccccc2C=C(C)N1C(=O)OC (centres undefined),·,1.5%,5.4%[10 µM],·,·
CC(=O)c1cccc(NC(=O)COc2cc3oc(=O)c(CC(C)O)c(C)c3cc2Cl)c1 (centres undefined),3.55µM*,-14.4%,13.7%[10 µM],?,?
C=CC[C@@H]1C=C[C@@H](O/N=C2/[C@H]3O[C@@H]3[C@@H](O)[C@H]3[C@H]2CCn2c(=O)n(-c4ccccc4)c(=O)n23)[C@@H](CO)O1,·,·,-19.5%[10 µM],·,·
Clc1ccc([C@@H](c2ccccc2Cl)C(Cl)Cl)cc1,·,·,-9.3%[1.9 µM],·,·
Brc1ccc2ncnc(NCc3ccco3)c2c1,8.91µM*,-7.7%[38.3 µM],-10.7%,·,3.4%[46.1 µM]
O=C(/C(=C/O)N=Nc1ccccc1)c1ccc(Cl)cc1,?,25.1%,6.6%,?,?
CCCCCC1=C2CNC(CCC)(C(=O)OC)C=C2C(C)C1=O (centres undefined),·,13.1%,-49.4%,22.0%,·
CN(Cc1ccccc1)c1ncnc2ccc(Br)cc12,0.355µM*,-3.6%[38.3 µM],-47.6%,·,-11.1%[46.1 µM]
c1ccc(CNc2oc(-c3ccccc3)nc2-c2ccccc2)cc1,·,25.6%,-2.4%,-12.2%,·
CN(N)c1nc(-c2ccccc2)nnc1C(F)(F)F,-10.1%,-3.5%[38.3 µM],-2.8%,·,4.8%[46.1 µM]
c1ccc(Oc2nc(NC3CCCCC3)c3[nH]cnc3n2)cc1,·,-1.5%,·,·,·
O=C(Cc1ccc(Cl)cc1)c1c[nH]c(C(=O)NCc2cccnc2)c1,17.8µM*,-8.9%,-17.2%[10 µM],-1.3%,-15.6%
CC(=O)Oc1cc(-c2coc3cc(OC(C)=O)c(OC(C)=O)c(OC(C)=O)c3c2=O)cc(OC(C)=O)c1OC(C)=O,·,14.4%,·,8.1%,·
CCN(CC)CCOc1ccc(/C(=C(/Cl)c2ccccc2)c2ccccc2)cc1,?,19.9%,-77.4%,4.8%,10µM*
CCCNC(=O)c1cc(SC)ccc1Cl,-3.3%,21.0%[38.3 µM],16.1%,·,-5.1%[46.1 µM]
COc1ccc(CN(CCC(c2ccccc2)C2CCOC(C)(C)C2)C(C)=O)cc1 (centres undefined),12.6µM*,18.3%,-14.4%[10 µM],4.6%,-23.0%
SMILES,HttQ103 aggreg,IMPase Li inh,HTT cytoprotect,ERK EGF block,NPSR antag
COc1ccc(OC)c(NC(=O)C2CCN(c3cc(-c4ccccc4)nc4ncnn34)CC2)c1,11.1%,?,-65.4%,·,-15.5%[46.1 µM]
CC(/C=N\N1CCN(c2ccc(Cl)cc2)CC1)=C\c1ccccc1,13.5%,18.2%[38.3 µM],3.16µM*,·,3.6%[46.1 µM]
O=[N+]([O-])c1ccc(Sc2cccc[n+]2[O-])c2nonc12,1.12µM*,·,-97.5%[10 µM],25.1µM*,?
Nc1c(C(=O)Nc2ccc(F)cc2)sc2nc(-c3ccco3)ccc12,19.6%,?,-13.3%,·,9.6%[46.1 µM]
CCC(C(=O)O)C1OC(C(C)C(O)C(C)C(=O)C(CC)C2OC3(C=CC(O)C4(CCC(C)(C5CCC(O)(CC)C(C)O5)O4)O3)C(C)CC2C)C(C)CC1C (centres undefined),1.78µM*,·,-95.5%,·,·
CCC1NC(=O)C(NC(=O)c2ncccc2O)C(C)OC(=O)C(c2ccccc2)NC(=O)C2CC(=O)CCN2C(=O)C(Cc2ccccc2)N(C)C(=O)C2CCCN2C1=O (centres undefined),9.2%,·,11.3%,·,·
CC1=C(C)CC(c2ccccc2)C(C(=O)c2ccccc2O)C1 (centres undefined),·,·,-14.8%[10 µM],·,·
COc1ccc(NC(=S)NC(NC(=O)c2cccc(C)c2)C(Cl)(Cl)Cl)c([N+](=O)[O-])c1 (centres undefined),3.7%,13.1%,-13.2%[1.9 µM],2.4%,?
CCOC(=O)CNC(=O)O[C@@H]1Cc2cc(OC)ccc2O[C@H]1c1cccc(OC)c1,·,8.7%,?,-18.3%,·
CCOC(=O)N1CCN(c2cc(NCCC(=O)O)c3c4c(onc24)-c2ccccc2C3=O)CC1,6.7%,200.6%[38.3 µM],-7.5%[1.9 µM],·,10µM*
C=CCn1c(=NC(=O)c2sc3ccccc3c2Cl)sc2cc(S(N)(=O)=O)ccc21,-20.1%,10µM*,-9.4%[10 µM],-1.7%,?
Cc1ccc(C2CC(c3cccs3)=NN2C(=O)c2ccc(Br)o2)cc1 (centres undefined),?,-1.1%[38.3 µM],-82.8%[10 µM],·,10µM*
C=CCc1cccc(C2NC(C(=O)O)CCC2C)c1 (centres undefined),·,·,8.0%[10 µM],·,·
Nc1ccc(C(=O)NCC(=O)O)cc1,-9.9%[20.6 µM],12.3%,3.16µM*!,-0.7%,·
N#CCCn1c(=O)c(-c2ccccc2)nc2cnc(OCc3ccccc3)nc21,·,11.2µM*,-30.2%,11.5%,·
CC(=O)Nc1nonc1-c1nc2ccccc2n1CC1CC1,7.08µM*,7.7%[38.3 µM],29.7%,·,-17.3%[46.1 µM]
CC(C)[C@H](NC(=O)c1ccccc1Cl)C(=O)OCc1cc(=O)n2cc(Br)ccc2n1,19.3%,11.2µM*,-25.3%,15.4%,-4.2%
CCc1ccc(C(=O)CSC2=C(C#N)C(c3ccco3)C(C(C)=O)=C(C)N2)cc1 (centres undefined),5.7%,19.4%[38.3 µM],-23.3%,·,?
Cc1ccc(OCCCCn2cnc3ccccc32)c(C)c1,3.16µM*,8.9%[38.3 µM],-152.6%,·,-9.2%[46.1 µM]
COc1ccccc1NC(=S)NC(=O)c1ccc(-c2ccc(Cl)cc2)o1,-6.0%,-4.2%[38.3 µM],-25.2%,·,-10.2%[46.1 µM]
